Experimental findings from PubChem BioAssay (Tox21) are described below.

Inconclusive results are not listed. Where a call stands in place of a potency, no number is given. A number with no mark means an inactive call. Active and inactive are the calls of the source. The call rests on the fitted dose curve.
Potency means the concentration at half of the fitted maximal effect.

A short description of this assay: p53 small molecule agonists, cell-based qHTS assay: qHTS cell viability counter screen (AID 1963581). Further: nearly all actives have a fitted effect of over 45% in size. Particulars: p53RE-bla HCT-116 viability, ATP luminescence, 16 h; series mostly up to 66 µM. From the text: National Center for Advancing Translational Sciences [NCATS]
Division of Preclinical Innovation [DPI]
U.S. Environmental Protection Agency [EPA]
National Institutes of Environmental Health Sciences [NIEHS]
National Toxicology Program [NTP]
U.S. Food and Drug Administration [FDA]
p53, a tumor suppressor protein, is activated following cellular insult, including DNA damage and other cellular stresses. The activation of p53 regulates cell fate by inducing DNA repair, cell cycle arrest, apoptosis, or cellular senescence. The activation of p53, therefore, is a good indicator of DNA damage and other cellular stresses. The CellSensor p53RE-bla HCT-116 cell line (Invitrogen) contains a stably integrated beta-lactamase reporter gene under control of the p53 response elements. The activation of the reporter gene under culture conditions can be detected by fluorescence intensity. This cell line was used to screen the Tox21 compound library in a 1536-well plate format and to identify agonists that activate the p53 signaling pathway. The cytotoxicity of the Tox21 compound library against the p53 RE-bla HCT-116 cell line was tested in parallel by measuring the intra cellular ATP content in the same wells.
Tox21 Assay Protocol Summary:
The p53RE-bla cells were dispensed at 4,000 cells/5 ul/well in 1536-well black wall/clear bottom plates using a Multidrop dispenser. After the assay plates were incubated at a 37 C/5% CO2 incubator for 5 hours, 23 nL of compounds dissolved in DMSO, positive controls or DMSO only was transferred to the assay plate by a pin tool. The plates were incubated at 37 C for 16 hours. After 1 uL of LiveBLAzerTM B/G FRET substrate was added using a Flying Reagent Dispenser, the plates were incubated at room temperature for 2 hours, and fluorescence intensity was measured by an Envision plate reader. For cell viability readout that measures cytotoxicity, 4 ul/well of CellTiter-Glo reagent was added into the assay plates using a Flying Reagent Dispenser. After 30 min incubation at room temperature, the luminescence intensity in the plates was measured using a ViewLux plate reader.
On to `C1C2OC2C2C1C1CC2C2OC12` (stereo not given), for which the Potency entry was “inactive”.

As for `CN1CCC(N(Cc2cccs2)c2ccccc2)CC1`, the Potency result was “inactive”.

As for `Cn1ccc2cc3c(cc21)CCN3C(=O)Nc1cccnc1`, the activity change, negative = cytotoxicity is -10.9% [at 13.5 µM].

For `O=C1NC(=O)c2cccc3cccc1c23`, the Potency result was “inactive”.

As for `Cc1ccc(S(=O)(=O)C(I)I)cc1`, the Potency result is “inactive”.

For `CCN(CC)c1ccc(C(=C2C=CC(=[N+](CC)CC)C=C2)c2cc(S(=O)(=O)O)ccc2S(=O)(=O)[O-])cc1`, the Potency is 17.8 µM (active).

Consider `COc1nc(C)nc(Cl)c1NC1=NCCN1`, for which the Potency entry was “inactive”.

Consider `N#CCCCC(C#N)CCC#N` (stereo not given), for which the Potency entry was “inactive”.

As to `CC(=O)Oc1ccc([N+](=O)[O-])cc1CCl`, the Potency result was “inactive”.

Regarding `O=C(O)c1cc(Br)c(O)c(Br)c1`, the Potency result was “inactive”.

Regarding `CC(C)NCC(O)c1cc(O)cc(O)c1` (stereo not given), the Potency entry was “inactive”.

For `CCCc1nc(C)c2c(=O)[nH]c(-c3cc(S(=O)(=O)N4CCN(CC)CC4)ccc3OCC)nn12`, the Potency entry is “inactive”.

For `Cc1ccc(S(=O)(=O)NC(=O)NC2CCCCC2)cc1`, the Potency entry was “inactive”.

Regarding `COc1nccnc1CC(C)C`, the Potency entry is “inactive”.

On to `CCOC(=O)[C@H](CCc1ccccc1)N[C@H]1CCc2ccccc2N(CC(=O)O)C1=O`, for which the Potency result is “inactive”.

Take `COC(=O)c1cc(Cl)ccc1[N+](=O)[O-]`: the Potency result is “inactive”.

Regarding `O=S(=O)(O)c1cc(S(=O)(=O)O)c2ccc3c(S(=O)(=O)O)cc(S(=O)(=O)O)c4ccc1c2c43`, the activity change, negative = cytotoxicity was -29.1% [at 13.5 µM].

On to `Cc1c(C)n(Cc2ccccc2)c2ccc(C(=O)OCCN(C)C)cc12`, for which the Potency result was “inactive”.

`Cc1cc(NC(=O)C(=O)O)cc(C)c1Oc1ccc(O)c2c1CCC2`: the Potency result was “inactive”.

In the case of `c1coc(Cn2cccc2)c1`, the Potency result was “inactive”.

Take `Cc1ccc(Cl)c(Nc2ccccc2C(=O)O)c1Cl`: the Potency entry was “inactive”.

As for `c1ccc(-c2nc[nH]c2-c2ccccc2)cc1`, the Potency entry is “inactive”.

Regarding `CCC(C)(C)c1cc(O)c(C(C)(C)CC)cc1O`, the Potency result was “inactive”.

Take `CCN(CC)c1cccc(O)c1`: the Potency result is “inactive”.

As to `CC(=O)OCC(=O)[C@H]1CC[C@H]2[C@@H]3CCC4=CC(=O)CC[C@]4(C)[C@H]3CC[C@]12C`, the Potency result is “inactive”.

Take `C[C@@H](c1ncncc1F)C(O)(Cn1cncn1)c1ccc(F)cc1F` (stereo not given in full): the Potency result is “inactive”.

Consider `Cc1onc(-c2c(Cl)cccc2Cl)c1C(=O)Cl`, for which the Potency entry is “inactive”.

Consider `CC(C)CCOC(=O)c1ccc(N(C)C)cc1`, for which the Potency result is “inactive”.

Consider `CCCCCC(C)O` (stereo not given), for which the Potency entry is “inactive”.

With `C/C(=C\c1ccc(C(=O)O)cc1)c1ccc2c(c1)C(C)(C)CCC2(C)C`, the Potency result was “inactive”.

`CCOC(=O)NCCOc1ccc(Oc2ccccc2)cc1`: the Potency entry is “inactive”.

Turning to `O=C1CCc2cc(OCCCCc3nnnn3C3CCCCC3)ccc2N1`, the Potency entry was “inactive”.

Regarding `O=S(=O)(O)c1cc(I)c(O)c2ncccc12`, the Potency result was “inactive”.

`Cc1ccccn1`: the Potency result was “inactive”.

Regarding `C=CC(=O)NC(C)(C)C`, the Potency result was “inactive”.

As to `COCCOC`, the Potency is 2.75 µM (active).

As for `CS(=O)(=O)Nc1ccc([N+](=O)[O-])cc1Oc1ccccc1`, the Potency entry was “inactive”.

Take `C[C@]12CCC(=O)C=C1CC[C@H]1[C@@H]3CC[C@](O)(C(=O)CO)[C@@]3(C)C[C@H](O)[C@@]12F`: the Potency entry is “inactive”.

Regarding `CN(C)CCCN(C)C`, the activity change, negative = cytotoxicity is -23% [at 5.99 µM].

In the case of `CCO[C@H](Cc1ccc(OCCc2ccc(OS(C)(=O)=O)cc2)cc1)C(=O)O`, the Potency entry was “inactive”.
